# Screen size: about 52,000 compounds; about 4,300 (8.3%) were called active. No stated cut-off is given here; in the data, active means survival mostly below about 52% (no sharp cut-off); inactive means mostly above about 56%. This excerpt belongs to a sample that is enriched for actives.
# Test system: DeltatarO mutant
# Assay: growth inhibition of S. aureus wild type versus tarO mutant, primary screen, teichoic acid synthesis inhibitors, RN4220, OD600 (AID 463173)
# Conditions: OD600, 18 h, hits give low values, screened at 18.75 µg/mL (by protocol)
row,SMILES,survival
1,Cc1ccc(N2CC(NC(=O)C3CC3)CC2=O)cc1C (centres undefined),94% (inactive)
2,Cc1oc2ccc(O)c(CN3CCN(Cc4ccccc4)CC3)c2c1C(=O)Nc1cccc(Cl)c1C,72% (inactive)
3,Cc1cccc(-c2nc(CSCC(=O)N3CCN(c4cccc(C)c4C)CC3)c(C)o2)c1,8% (active)
4,Nc1c(-c2nc(-c3ccc(F)cc3)cs2)c2ccccn2c1C(=O)c1ccc2c(c1)OCO2,89% (inactive)
5,Cc1cccc(Cn2c(CNC(=O)c3ccccc3)nc3ccccc32)c1,64% (inactive)
6,COc1nnc(-c2ccc(N3CCCCC3)c(NC(=O)c3ccccc3Cl)c2)c2ccccc12,-1% (active)
7,CC(=O)Nc1ccccc1N1CCCCC1,100% (inactive)
8,Cc1c(C(=O)NCc2ccccc2Br)oc2ccc3c(c12)C(=O)CC(C)(C)O3,83% (inactive)
9,CCC1(c2csc(Nc3ccccc3C)n2)CCC(=O)O1 (centres undefined),89% (inactive)
10,CCOC(=O)c1c(C)sc(-c2c(-c3cccc(Cl)c3)[nH]c3c2c(=O)n(C)c(=O)n3C)c1O,113% (inactive)
11,CCOCCCn1c(SCC(=O)NCCCOC)nc2c(sc3ccccc32)c1=O,126% (inactive)
12,COc1ccc(Br)cc1CNC(=O)C1COc2ccccc2C1 (centres undefined),49% (inactive)
13,CCN(CC)CCn1c2c(c(SCC(=O)Nc3cccc(C(F)(F)F)c3)nc1=O)CCC2,74% (inactive)
14,CCCCN(C)C(=O)CSc1c2c(nc3ccc(Cl)cc13)CCCC2,-2% (active)
15,O=C(O)C1CSC(c2cccs2)N1 (centres undefined),83% (inactive)
16,CC(C)(C)OC(=O)N1CCC(c2c(C(=O)NCCN3CCOCC3)cnn2-c2ccc(F)cc2F)CC1,-1% (active)
17,Cc1ccc(N2CC(NC(=O)C3CCCC3)CC2=O)cc1C (centres undefined),103% (inactive)
18,CCOC(=O)C1CCCN(C(=O)c2ccc3c(c2)N(Cc2ccc(Cl)cc2)C(=O)c2ccccc2S3=O)C1 (centres undefined),60% (inactive)
19,O=C(Cn1c(=O)nc(-c2ccccc2)c2cc(Cl)ccc21)Nc1ccc(F)c(Cl)c1,75% (inactive)
20,CC(C)NC(=O)c1cc2c(Cl)nc3ccccc3c2s1,56% (inactive)
21,O=C(Nc1cccc(-c2nc3cccnc3s2)c1)c1cccc(Br)c1,32% (active)
22,COC(=O)c1scc(-c2ccc(C)cc2)c1S(=O)(=O)N1CCN(c2ccc(F)cc2)CC1,-4% (active)
23,CCOC(=O)C1CCN(C(=O)Cn2ncc3c([nH]c4ccc(C)cc43)c2=O)CC1,72% (inactive)
24,CCc1ccc2occ(CC(=O)Nc3ccc(OC)c(Cl)c3)c2c1,88% (inactive)

row,SMILES,survival
1,CN(c1ccc(C(=O)NCc2cccnc2)cc1)S(C)(=O)=O,73% (inactive)
2,Cc1cc(C)n(-c2nc3ccccc3nc2Nc2cc(Cl)ccc2C)n1,130% (inactive)
3,CCOc1ccc(NC(=O)Cn2cc(C(=O)c3ccc(CC)cc3)c(=O)c3cc(OC)c(OC)cc32)cc1,98% (inactive)
4,CCCC(=O)Nc1cc(C)c(O)c(-c2nc3ncccc3o2)c1,91% (inactive)
5,COc1cccc(-n2c(SCC(=O)Nc3cccc(Cl)c3)nc3c(oc4ccccc43)c2=O)c1,85% (inactive)
6,CC(=O)N1CCCc2cc(S(=O)(=O)N3CCC(C(=O)Nc4cccc(Cl)c4C)CC3)ccc21,74% (inactive)
7,Cc1nc2sccn2c1-c1csc(Nc2cccc(Cl)c2C)n1,15% (active)
8,CCN(c1ccccc1)S(=O)(=O)c1c(C)nc2scc(C)n2c1=O,66% (inactive)
9,O=C(CSc1ccccc1)N1CCc2c([nH]c3ccccc23)C1c1ccc(Cl)cc1 (centres undefined),52% (active)
10,O=C(CSc1nnc(-c2ccccc2)o1)Nc1ccccc1,82% (inactive)
11,c1ccc(C(c2cccs2)c2c[nH]c3ccccc23)cc1 (centres undefined),-1% (active)
12,Cc1ccc(-c2nc(S(=O)(=O)c3ccc(C)cc3)c(SCC(=O)Nc3ccc(F)cc3)o2)cc1,58% (inactive)
13,COc1ccc(OC)c(NC(=O)Nc2c(C)n(C)n(-c3ccccc3)c2=O)c1,88% (inactive)
14,COc1ccc(CNS(=O)(=O)c2ccc(-c3cc(C(F)(F)F)on3)s2)cc1OC,118% (inactive)
15,Cc1cccc(OCC(=O)N(Cc2ccc(N(C)C)cc2)Cc2ccco2)c1C,42% (active)
16,COc1cccc(-c2nc(SCc3cc(=O)c4cc(Cl)ccc4[nH]3)n[nH]2)c1,94% (inactive)
17,O=C(CCS(=O)(=O)c1cc(Br)cc2c1N(C(=O)C1CC1)CC2)N1CCN(c2cccc(C(F)(F)F)c2)CC1,59% (inactive)
18,Cc1ccccc1NC(=O)c1nc(S(C)(=O)=O)ncc1N(Cc1ccco1)Cc1sccc1C,43% (active)
19,COc1cc(CNC(=O)C2CCCCN2S(=O)(=O)c2ccc(F)cc2)cc(OC)c1OC (centres undefined),83% (inactive)
20,CN1CCc2nc3sc(C(=O)Nc4cccc(C#N)c4)c(N)c3cc2C1,54% (active)
21,CCCn1c2ccccc2c2cnn(CC(=O)NCCCN3CCCCC3)c(=O)c21,94% (inactive)
22,COc1ccc(CCNC(=O)c2cn(C)c3ccc(S(=O)(=O)N(C)C)cc3c2=O)cc1OC,84% (inactive)
23,O=C(CN1C(=O)c2ccccc2Sc2ccc(C(=O)N3CCOCC3)cc21)Nc1ccc(Cl)cc1F,94% (inactive)
24,CCOc1ccc(C(=O)Nc2cccc(C(=O)OCc3cc(=O)n4nc(C5CC5)sc4n3)c2)cc1,83% (inactive)

row,SMILES,survival
1,C/C(=N\NC(=O)c1ccco1)c1ccc(C)o1,80% (inactive)
2,COc1ccccc1C(=O)Nc1cc2c(cc1N1CCCCC1)n(C)c(=O)n2C,78% (inactive)
3,COc1ccccc1NC(=O)Cn1nnc(C(=O)Nc2ccccc2Br)c1N,89% (inactive)
4,COc1ccc(OC)c(NC(=O)Cc2coc3ccc(C(C)C)cc23)c1,73% (inactive)
5,O=C(Nc1ccc(Cl)cc1)c1ccc2oc(=O)n(Cc3ccccc3)c2c1,67% (inactive)
6,CCCNC(=O)CSc1c2c(nc3ccc(Cl)cc13)CCCC2,62% (inactive)
7,O=C(CCC(=O)N1CC2CCCN2c2ccccc21)NCc1ccccc1F (centres undefined),131% (inactive)
8,CCOC(=O)c1cnc(SC2CCc3ccccc3C2=O)nc1N (centres undefined),79% (inactive)
9,COc1cccc(N2CCN(C(=O)C3CCCN(S(=O)(=O)c4ccc(Br)s4)C3)CC2)c1 (centres undefined),76% (inactive)
10,COC(=O)c1ccc(NC(=O)C(C)N2Cc3ccccc3C2=O)cc1 (centres undefined),66% (inactive)
11,Cc1cccc(-c2noc(CN(C(=O)COc3ccc(C(C)C)cc3)C(C)C)n2)c1,11% (active)
12,O=C(Nc1ccc2oc(-c3cccnc3)nc2c1)c1ccc(-c2cccc(Cl)c2)o1,50% (inactive)
13,CCCN(C(=O)COc1cc(=O)n(CC)c2ccccc12)c1ccc(C(C)C)cc1,-22% (active)
14,Cc1ccc(CNCc2ccc3c(c2)n(C)c(=O)n3C)cc1,92% (inactive)
15,CC(C)Cc1nn2c(=O)cc(COC(=O)c3cccc(NS(C)(=O)=O)c3)nc2s1,82% (inactive)
16,COc1ccccc1-c1nnc(SCC(=O)OC(C)C)n1-c1ccccc1,92% (inactive)
17,CCOc1ccccc1NC(=O)C1CCN(S(=O)(=O)c2ccc3[nH]c(=O)ccc3c2)CC1,63% (inactive)
18,Cc1ccc(C(=O)N2CCc3cc(CNC(=O)c4ccnn4C)ccc32)cc1,91% (inactive)
19,COc1ccc(Br)cc1CNC(=O)c1ccc2c(c1)nc1n2CCC(C)C1 (centres undefined),75% (inactive)
20,Cc1cccc(OCC(=O)OC2CCN(C)CC2)c1,100% (inactive)
21,CC(=O)Nc1ccc(NC(=O)c2ccc3c(c2)CCN3S(=O)(=O)c2ccc(C)cc2)cc1,62% (inactive)
22,CC(=O)OCc1cnc(C)c2oc(=O)c(C(=O)Nc3ccc(C)cc3Cl)cc12,128% (inactive)
23,COc1cccc(-c2nc3c(C#N)c[nH]n3c2NC2CCCCC2)c1OC,60% (inactive)
24,CN1C(=O)C(Cc2ccccc2)NC1=S (centres undefined),77% (inactive)

row,SMILES,survival
1,Cc1ccc(NC(=O)Cn2c(=O)n(Cc3ccco3)c(=O)c3ccccc32)cc1,78% (inactive)
2,CCC(=O)N1c2ccccc2CC1C(=O)NCCc1ccccc1 (centres undefined),69% (inactive)
3,CN(C)c1ccc(CNC(=O)CN2C(=O)CSc3ccc(S(=O)(=O)N4CCCC4)cc32)cc1,80% (inactive)
4,O=c1cc(CN2CCN(S(=O)(=O)c3ccc(Cl)cc3)CC2)nc2sc(-c3ccccc3F)nn12,104% (inactive)
5,Cc1c(Cl)cccc1Nc1nn2c(=O)c3ccccc3nc2s1,73% (inactive)
6,COc1ccc(N2CCN(S(=O)(=O)c3csc(C(N)=O)c3)CC2)cc1,90% (inactive)
7,CCC(C(=O)Nc1cccc(C#N)c1)n1c(=O)c(-c2ccccc2NC(C)=O)nc2ccccc21 (centres undefined),100% (inactive)
8,CCOC(=O)c1c(-c2ccc(C)cc2)csc1NC(=O)c1nc(SC(C)C)ncc1Cl,61% (inactive)
9,Cc1cc(C)cc(NC(=O)CCCn2c3ccccc3c(=O)c3ccccc32)c1,42% (active)
10,Cc1ccc(S(=O)(=O)c2nc(-c3cccc(C)c3)oc2N2CCN(c3ccccc3)CC2)cc1,114% (inactive)
11,CCOC(=O)C1CCN(C(=O)CN(c2cc(Cl)ccc2OC)S(C)(=O)=O)CC1,95% (inactive)
12,O=C(CCn1c(=O)c2cccn2c2cccnc21)N1CCN(c2ccc(Cl)cc2)CC1,53% (inactive)
13,COc1cc(C2NC(=O)NC(C)=C2C(=O)Nc2cc(C)cc(C)c2)ccc1O (centres undefined),38% (active)
14,CCc1c(C)nc2cc(-c3ccc(OC)c(OC)c3)nn2c1NCC(C)(C)CN(C)C,98% (inactive)
15,O=C(Cc1ccccc1)NC1CC(=O)N(c2ccccc2)C1 (centres undefined),87% (inactive)
16,COc1ccc(C)cc1NC(=O)C1CCN(S(=O)(=O)c2ccc3[nH]c4c(c3c2)CCCCC4)CC1,94% (inactive)
17,Cc1cc(C)c(Cn2c(=O)n(CCC(=O)NCc3ccc4c(c3)OCO4)c(=O)c3ccccc32)c(C)c1,108% (inactive)
18,CCOC(=O)c1ccc(CN(Cc2ccccc2C)S(=O)(=O)c2ccc(F)c(C)c2)cc1,80% (inactive)
19,Cc1ccc(NC(=O)C2CCCN2S(=O)(=O)c2ccc3nc(-c4ccccc4)[nH]c3c2)cc1C (centres undefined),92% (inactive)
20,COc1ccc(C(=O)CSc2nc3cc(C(=O)NC4CCCC4)ccc3c(=O)n2CC2CCCO2)cc1 (centres undefined),95% (inactive)
21,CC(C)(C)c1ccc(C(=O)Nc2onc3c2CCCC3)cc1,56% (inactive)
22,Cn1cnc(S(=O)(=O)N2CCCC(C(=O)Nc3ccc(OC(F)(F)F)cc3)C2)c1 (centres undefined),25% (active)

# From PubChem BioAssay AID463173 (ICCB-Longwood Screening Facility, Harvard Medical School, 2010)
